According to PubChem BioAssay AID1159577 (Broad Institute, 2015):
Screen size: about 1,300 compounds; about 240 (18%) were called active. Inconclusive results (about 8%) are left out. The rule behind the calls is not given here. A selection follows. Potency and affinity values are given separately.

test: toxicity to human hepatoma HepG2 cells – cell-based, cherry-picked samples, cytotoxicity control, dose response (AID 1159577); conditions: HepG2 cytotoxicity counterscreen, plate reader; series mostly up to 19.5 µM; activity change, negative = cytotoxicity: at the top concentration;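 note: 0% = neutral control wells and -100% = positive control wells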

| SMILES | activity change, negative = cytotoxicity |
| --- | --- |
| C[C@H]1CN([C@@H](C)CO)S(=O)(=O)c2ccc(C#Cc3ccccc3)cc2O[C@@H]1CN(C)C(=O)C1CC1 | 5.15% (inactive) |
| O=C(C[C@H]1C=C[C@@H](NC(=O)Nc2ccccc2F)[C@H](CO)O1)NCc1ccc(-c2ccccc2)cc1 | -11.7% (inactive) |
| O=C(c1cccc(F)c1)N1CC[C@H]2[C@H](CO)Nc3ccc(C#Cc4cccc(F)c4)cc3[C@H]21 | -5.55% (inactive) |
| OC[C@@H]1Nc2ccc(C#Cc3cccc(F)c3)cc2[C@@H]2NCC[C@H]12 | 3.72% (inactive) |
| COc1ccccc1C#Cc1ccc2c(c1)[C@H]1NCC[C@H]1[C@@H](CO)N2 | -5.66% (inactive) |
| O=C(c1ccccc1F)N1CC[C@H]2[C@H](CO)Nc3ccc(C#Cc4ccc(F)cc4)cc3[C@H]21 | -4.6% (inactive) |
| COc1ccc(CN2C[C@@H](C)[C@H](OC)CN(C)C(=O)c3ccc(NC(=O)c4nc5ccccc5s4)cc3OC[C@H]2C)cc1 | 13.7% (inactive) |
| CCCN(C)C[C@@H]1Oc2cc(C#Cc3ccccc3)ccc2S(=O)(=O)N([C@@H](C)CO)C[C@@H]1C | -10.6% (inactive) |
| COc1cccc(NC(=O)N2[C@@H](CO)[C@H](c3ccccc3)[C@@H]2CNCC(C)C)c1 | -1.48% (inactive) |
| O=C(c1cccc(F)c1)N1CC(=O)N2[C@H](CO)[C@H](c3ccc(-c4cccnc4)cc3)[C@H]2C1 | -1.35% (inactive) |
| CO[C@H]1CN(C)C(=O)c2cc(NC(=O)c3cc(C)on3)ccc2OC[C@H](C)N(C(=O)C2CC2)C[C@H]1C | -7.36% (inactive) |
| COc1ccc2c3c(n(C)c2c1)[C@@H](CO)N(C(=O)C1CC1)CC31CN(C(=O)Nc2cccc(F)c2)C1 | 8.97% (inactive) |
| C[C@H](CO)N1C[C@H](C)[C@@H](CN(C)C(=O)c2ccccc2F)Oc2ncc(C#Cc3cccc(F)c3)cc2C1=O | 13.4% (inactive) |
| COCC#Cc1ccc([C@H]2[C@H](CO)N3C(=O)CN(C(=O)CN4CCOCC4)C[C@@H]23)cc1 | 5.71% (inactive) |
| COc1ccc(C#Cc2ccc3c(c2)[C@@H]2[C@@H](CCN2C(=O)C2CCCC2)[C@H](CO)N3)cc1 | 0.018% [at 21 µM] (inactive) |
| CC(C)(C)[S@@](=O)N1Cc2cc(C(=O)NCCN3CCCCC3)nc(-c3cccc(-c4ccc(C#N)cc4)c3)c2[C@H]1CCO | -27.2% [at 21 µM] (inactive) |
| CN1CCN(C(=O)C[C@H]2C[C@@H]3c4cc(NC(=O)Nc5ccc(C(F)(F)F)cc5)ccc4O[C@@H]3[C@@H](CO)O2)CC1 | 23.3% (inactive) |
| COCC(=O)N1CC2(C1)CN(C(=O)CN1CCOCC1)[C@@H](CO)c1c2c2ccc(OC)cc2n1C | -17.1% (inactive) |
| CCCN(C)C[C@H]1Oc2cc(C#Cc3cccnc3)ccc2S(=O)(=O)N([C@H](C)CO)C[C@H]1C | -14.6% (inactive) |
| CO[C@H]1CN(C)C(=O)c2ccc(NC(=O)CC(F)(F)F)cc2OC[C@@H](C)N(CC2CC2)C[C@H]1C | 45.9% [at 21 µM] (inactive) |
| CCCC#Cc1ccc2c(c1)O[C@H](CN(C)C(=O)Nc1ccc(OC)cc1)[C@H](C)CN([C@H](C)CO)S2(=O)=O | 4.59% (inactive) |
| N#Cc1ccc(-c2ccc3c(c2)[C@@H]2[C@@H](CCN2C(=O)C2CCC2)[C@@H](CO)N3)cc1 | 6.07% (inactive) |
| COc1ccc(CN2CC3(C2)CN(Cc2ccc4c(c2)OCO4)[C@H](CO)c2[nH]c4cc(OC)ccc4c23)cc1 | -18.4% (inactive) |

| SMILES | activity change, negative = cytotoxicity |
| --- | --- |
| COc1ccc(CN2CC3(CN(C(C)=O)C3)c3c([nH]c4cc(OC)ccc34)[C@@H]2CO)cc1 | 3.59% (inactive) |
| COc1ccc2c3c([nH]c2c1)[C@@H](CO)N(C(=O)CN(C)C)CC31CCN(CC2CCCCC2)CC1 | -23.6% (inactive) |
| COc1ccc2c3c([nH]c2c1)[C@@H](CO)N(C(C)=O)CC31CN(C(=O)CN2CCOCC2)C1 | 1.53% (inactive) |
| CO[C@H]1CN(C)C(=O)c2cc(NC(=O)c3ccccc3F)ccc2OC[C@H](C)N(C)C[C@H]1C | -21.2% (inactive) |
| COc1ccccc1CNC(=O)C[C@H]1C[C@@H]2c3cc(NC(=O)Nc4ccc(C(F)(F)F)cc4)ccc3O[C@@H]2[C@H](CO)O1 | -37.6% (inactive) |
| C[C@H]1CN([C@@H](C)CO)C(=O)Cc2cc(NC(=O)CCC(F)(F)F)ccc2O[C@H]1CN(C)S(C)(=O)=O | -7.8% [at 21 µM] (inactive) |
| COc1ccccc1C#Cc1ccc2c(c1)[C@H]1[C@H](CCN1C(=O)CN1CCOCC1)[C@@H](CO)N2 | -5.84% (inactive) |
| CO[C@@H]1CN(C)C(=O)c2ccc(NC(=O)Nc3ccccc3F)cc2OC[C@@H](C)N(CC2CC2)C[C@H]1C | 12.8% (inactive) |
| C[C@H](CO)N1C[C@H](C)[C@H](CN(C)C(=O)Cc2ccncc2)Oc2cc(C#CC3CCCC3)ccc2S1(=O)=O | -14.7% (inactive) |
| COc1ccc(CN2C[C@@H](C)[C@@H](OC)CN(C)C(=O)c3cc(NC(=O)c4nc5ccccc5s4)ccc3OC[C@H]2C)cc1 | -3.74% [at 21 µM] (inactive) |
| CCCN(C)C[C@@H]1Oc2cc(C#Cc3ccncc3)ccc2S(=O)(=O)N([C@H](C)CO)C[C@@H]1C | 12.5% (inactive) |
| COc1ccc(NC(=O)N(C)C[C@@H]2Oc3cc(-c4ccc(C)cc4)ccc3S(=O)(=O)N([C@H](C)CO)C[C@H]2C)cc1 | -8.05% (inactive) |
| CCS(=O)(=O)N1CCCCN2[C@H](CO)[C@H](c3ccc(C#Cc4ccccc4OC)cc3)[C@@H]2C1 | -13.8% (inactive) |
| CCC(=O)Nc1ccc2c(c1)OC[C@@H](C)N(Cc1cccc(F)c1)C[C@@H](C)[C@H](OC)CN(C)C2=O | -5.61% (inactive) |
| CCCNC(=O)Nc1ccc2c(c1)OC[C@@H](C)N(Cc1ccccc1)C[C@@H](C)[C@H](OC)CN(C)C2=O | -18.6% (inactive) |
| COCC(=O)N1[C@H](C#N)[C@@H](c2ccccc2C2=CCCC2)[C@@H]1CO | -6.44% (inactive) |
| COc1ccc2c3c(n(C)c2c1)[C@H](CO)N(C(=O)Nc1ccc(F)cc1)CC31CN(C(=O)c2ccc3c(c2)OCO3)C1 | -9.75% (inactive) |
| C[C@@H]1CN([C@H](C)CO)C(=O)c2ccccc2-c2ccccc2CO[C@@H]1CN(C)Cc1ccc(C(F)(F)F)cc1 | -2.81% (inactive) |
| C[C@H]1CN([C@@H](C)CO)C(=O)c2ccccc2-c2ccccc2CO[C@H]1CN(C)Cc1ccc(-c2ccccc2)cc1 | -6.19% (inactive) |
| C[C@@H]1CN([C@H](C)CO)C(=O)c2ccccc2-c2ccccc2CO[C@H]1CN(C)C(=O)Nc1cccc(C(F)(F)F)c1 | -2.23% [at 21 µM] (inactive) |
| C[C@@H]1CN([C@@H](C)CO)C(=O)c2ccccc2-c2ccccc2CO[C@H]1CN(C)C(=O)Nc1cccc(C(F)(F)F)c1 | -8.02% [at 21 µM] (inactive) |
| C[C@H]1CN([C@@H](C)CO)C(=O)c2ccccc2-c2ccccc2CO[C@H]1CN(C)Cc1ccc(Oc2ccccc2)cc1 | -19.8% [at 21 µM] (inactive) |
| C[C@H]1CN([C@@H](C)CO)C(=O)c2ccccc2-c2ccccc2CO[C@H]1CN(C)Cc1cccc(C(F)(F)F)c1 | -13.8% (inactive) |

| SMILES | activity change, negative = cytotoxicity |
| --- | --- |
| C[C@H](CO)N1C[C@H](C)[C@H](CN(C)C(=O)Nc2ccc(N3CCCCC3)cc2)OCc2cnnn2CCCC1=O | 7.84% (inactive) |
| CCCC(=O)N1CC2(C1)CN(Cc1ccccc1F)[C@H](CO)c1c2c2ccc(OC)cc2n1C | -26.6% (inactive) |
| COc1ccc2c3c([nH]c2c1)[C@@H](CO)N(Cc1cccc(Cl)c1)CC31CCN(C(C)=O)CC1 | 2.58% (inactive) |
| CN(C)c1ccc2c(c1)[C@@H]1C[C@H](CC(=O)N3CCc4ccccc4C3)O[C@@H](CO)[C@@H]1O2 | 14.7% (inactive) |
| CO[C@@H]1CN(C)C(=O)c2ccc(NC(=O)NC3CCCCC3)cc2OC[C@@H](C)N(CCc2ccccc2)C[C@H]1C | 6.34% [at 21 µM] (inactive) |
| O=C(Nc1ccc(F)cc1)N1C[C@H]2[C@@H](c3ccccc31)[C@@H](CO)N2Cc1cocn1 | -1.49% (inactive) |
| COc1ccc(NC(=O)N2CC3(C2)CN(C(=O)C2CCC2)[C@H](CO)c2c3c3ccc(OC)cc3n2C)cc1 | 17.1% (inactive) |
| C/C=C/c1ccccc1[C@H]1[C@@H](C#N)N(C(=O)NC2CCCC2)[C@H]1CO | -37.1% (inactive) |
| COc1ccc(-c2ccc3c(c2)[C@H]2[C@H](CCN2C(=O)C2CCCC2)[C@H](CO)N3C)cc1 | -6.49% (inactive) |
| COc1ccc(-c2ccc3c(c2)[C@H]2[C@H](CCN2C(=O)NC2CCCC2)[C@H](CO)N3C)cc1 | -7.82% [at 21 µM] (inactive) |
| O=C(c1ccc(F)cc1)N1CC(=O)N2[C@H](C1)[C@@H](c1ccc(-c3cccnc3)cc1)[C@@H]2CO | 7.07% (inactive) |
| CCCNC(=O)Nc1ccc2c(c1)C(=O)N(C)C[C@H](OC)[C@@H](C)CN(C(=O)C1CCOCC1)[C@H](C)CO2 | -8.62% (inactive) |
| CO[C@@H]1CN(C)C(=O)c2ccc(NC(=O)Nc3ccccc3F)cc2OC[C@@H](C)N(Cc2ccccc2F)C[C@H]1C | -9.23% [at 21 µM] (inactive) |
| Cc1ccccc1S(=O)(=O)N1CC(=O)N2[C@H](CO)[C@H](c3ccc(C#CCC4CCCC4)cc3)[C@H]2C1 | 2.71% (inactive) |
| Cc1ccccc1S(=O)(=O)N1CC(=O)N2[C@H](CO)[C@H](c3ccc(C#CC4CC4)cc3)[C@@H]2C1 | 28.6% (inactive) |
| O=C1CN(S(=O)(=O)c2ccccc2)C[C@H]2[C@H](c3ccc(C#CCc4ccccc4)cc3)[C@@H](CO)N12 | -9.33% (inactive) |
| O=C1CN(S(=O)(=O)c2ccccc2)C[C@@H]2[C@H](c3ccc(C#CCc4ccccc4)cc3)[C@@H](CO)N12 | 2.88% (inactive) |
| C[C@@H]1CN([C@@H](C)CO)C(=O)c2cccc(NC(=O)c3nc4ccccc4s3)c2O[C@H]1CN(C)C(=O)Nc1ccc2c(c1)OCO2 | 1.55% (inactive) |
| CCNC(=O)c1cc2c(c(-c3cccc(-c4cc5ccccc5o4)c3)n1)[C@@H](CCO)N(C(=O)NC(C)C)C2 | -12.2% (inactive) |
| CC(C)(C)[S@](=O)N1Cc2cc(C(=O)NCCN3CCCCC3)nc(-c3cccc(-c4ccc(C#N)cc4)c3)c2[C@@H]1CCO | -3.55% [at 21 µM] (inactive) |
| COc1ccccc1S(=O)(=O)N(C)C[C@@H]1Oc2cc(/C=C/c3ccccc3)ccc2S(=O)(=O)N([C@H](C)CO)C[C@H]1C | -16.5% (inactive) |
| O=C(c1ccccc1F)N1CC(=O)N2[C@H](CO)[C@H](c3ccc(-c4cccnc4)cc3)[C@H]2C1 | -9.99% (inactive) |
| C[C@@H]1CN([C@@H](C)CO)C(=O)c2cccc(NC(=O)c3nc4ccccc4s3)c2O[C@H]1CN(C)C(=O)Nc1ccc(C(F)(F)F)cc1 | 28% (inactive) |
